Results taken from PubChem BioAssay (EPA / NIEHS).
Records with an inconclusive call do not appear. Activity calls are given as the source filed them. Rule for the calls: active = hit-call score of the fitted dose curve at least 0.9, where 1 is the maximum; inconclusive = response in the unintended direction; inactive = score below 0.9.

Experiments:
[1] = TOX21_p53_BLA_p2_viability: Viability Assessment in the Tox21 HCT-116 p53 Agonism Beta-lactamase Assay, Phase 2 (AID 2283591);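 note: compound exposure lasted 16 h at 37 °C; actives lower the ATP signal meaning cytotoxicity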
Outline: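 HCT-116 p53-bla cells (4000/well) rested 5 h at 37C, then received compounds in DMSO (217-fold dilution) for 16 h at 37C, 5% CO2. After the CCF4 read, CellTiter-Glo was added; ATP luminescence was read after 30 min at room temperature.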

[2] = target: Cellular tumor antigen p53 (Homo sapiens) (UniProt P04637); assay: TOX21_p53_BLA_p2_ratio: Tox21 HCT-116 p53 Agonism Beta-lactamase Assay, Ratio, Phase 2 (AID 2283592)
Chain of Cellular tumor antigen p53 (Homo sapiens) (P04637 whole entry, looked up): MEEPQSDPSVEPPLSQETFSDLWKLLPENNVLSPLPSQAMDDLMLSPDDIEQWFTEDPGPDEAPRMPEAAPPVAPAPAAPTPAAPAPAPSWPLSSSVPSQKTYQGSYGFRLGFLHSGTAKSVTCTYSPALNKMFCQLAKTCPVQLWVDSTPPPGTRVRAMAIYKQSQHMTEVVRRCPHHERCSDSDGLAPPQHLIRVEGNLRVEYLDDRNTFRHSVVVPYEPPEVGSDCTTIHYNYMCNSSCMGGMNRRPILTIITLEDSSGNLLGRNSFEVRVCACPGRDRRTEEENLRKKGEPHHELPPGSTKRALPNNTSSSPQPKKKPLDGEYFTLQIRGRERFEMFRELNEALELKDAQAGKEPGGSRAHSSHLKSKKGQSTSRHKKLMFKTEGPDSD
Outline: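 Plated HCT116 p53-bla cells (4000/well) received compound after 5 h, then 16 h at 37C/5% CO2. CCF4-AM added, 2 h RT. Ratio of 460 to 530 nm emission taken as the p53 reporter signal.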

[3] = TOX21_p53_BLA_p3_viability: Viability Assessment in the Tox21 HCT-116 p53 Agonism Beta-lactamase Assay, Phase 3 (AID 2283593);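 note: cells exposed to compound for 16 h before reading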
Outline: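 HCT-116 cells (4000/well) rested 5 h at 37C, then got DMSO compounds by pin tool (217-fold dilution) for 16 h at 37C, 5% CO2. After the bla read, CellTiter-Glo was added and luminescence read at 30 min, room temperature.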

[4] = TOX21_p53_BLA_p4_viability: Viability Assessment in the Tox21 HCT-116 p53 Agonism Beta-lactamase Assay, Phase 4 (AID 2283597);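 note: hits lower the luminescence signal meaning cytotoxicity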
Outline: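 Readout: ATP luminescence (CellTiter-Glo), measured 30 min after reagent addition at RT. The reagent followed a 2 h CCF4-AM incubation, and the cells had been exposed to compound for 16 h at 37C.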

[5] = target: Cellular tumor antigen p53 (Homo sapiens) (UniProt P04637); assay: TOX21_p53_BLA_p5_ratio: Tox21 HCT-116 p53 Agonism Beta-lactamase Assay, Ratio, Phase 5 (AID 2283599)
Outline: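 HCT-116 cells carrying a p53-inducible beta-lactamase reporter were seeded at 4000 cells/well and dosed after 5 h with compound in DMSO (217-fold dilution). After 16 h at 37C, CCF4-AM substrate was added for 2 h, and the 460/530 nm emission ratio was scored as gain-of-signal versus DMSO.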

[6] = TOX21_p53_BLA_p5_viability: Viability Assessment in the Tox21 HCT-116 p53 Agonism Beta-lactamase Assay, Phase 5 (AID 2283600)
Outline: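 Workflow: seed 4000 cells per well, wait 5 h, add compounds (DMSO, 217-fold dilution), incubate 16 h, load CCF4-AM 2 h, add CellTiter-Glo, read luminescence after 30 min.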

[7] = target: Cellular tumor antigen p53 (Homo sapiens) (UniProt P04637); assay: TOX21_p53_BLA_p4_ratio: Tox21 HCT-116 p53 Agonism Beta-lactamase Assay, Ratio, Phase 4 (AID 2283601)
Outline: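 HCT116 cells carrying an inducible beta-lactamase reporter were plated at 4000 cells/well, rested 5 h, then exposed to compounds in DMSO (217-fold dilution) for 16 h at 37C. CCF4-AM substrate was loaded 2 h at room temperature; 460/530 nm emission ratio scored gain-of-signal versus DMSO.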

[8] = target: Thyroid hormone receptor alpha (Rattus norvegicus) + Thyroid hormone receptor beta (Rattus norvegicus) (UniProt P18113+P63059); assay: TOX21_TR_LUC_GH3_Antagonist_Followup: Tox21 GH3 Thyroid Hormone Receptor Antagonism Luciferase Follow-Up Assay (AID 2283942)
Outline: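 In a GH3 luciferase reporter line, test chemicals spanning 92 uM to 5nM final are co-incubated 24 h with 1.0 nM T3. Activity is expressed as relative luminescence units and analysed relative to DMSO.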

THRB (gene 7068) [9] = target: THRB (gene 7068) (UniProt P10828); assay: TOX21_TRB_BLA_Antagonist_Followup_ratio: Tox21 Thyroid Hormone Receptor beta Antagonism Beta-lactamase (BLA) Follow-Up Assay, Ratio (AID 2283958)
Chain of THRB (gene 7068) (P10828 whole entry, looked up, the tested form may be a part): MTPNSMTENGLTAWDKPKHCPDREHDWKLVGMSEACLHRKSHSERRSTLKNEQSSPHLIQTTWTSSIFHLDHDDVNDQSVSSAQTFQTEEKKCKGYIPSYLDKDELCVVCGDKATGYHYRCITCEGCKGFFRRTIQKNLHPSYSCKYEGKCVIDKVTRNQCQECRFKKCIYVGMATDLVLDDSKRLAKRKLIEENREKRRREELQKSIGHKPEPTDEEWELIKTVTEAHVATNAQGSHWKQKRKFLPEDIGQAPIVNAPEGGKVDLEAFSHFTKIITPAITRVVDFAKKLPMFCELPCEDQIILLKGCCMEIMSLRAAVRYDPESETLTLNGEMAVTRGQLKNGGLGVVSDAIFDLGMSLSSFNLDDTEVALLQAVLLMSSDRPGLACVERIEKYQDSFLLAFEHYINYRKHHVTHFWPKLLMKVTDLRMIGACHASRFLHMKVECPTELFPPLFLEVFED
Outline: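 Read-out: blue/green (460:530 nm) ratio of cleaved to uncleaved CCF4-AM after 2 h at room temperature, fitted against DMSO baseline. HEK293T UAS-bla cells carrying GAL4-human TRβ LBD were exposed 18 h, 37C/5% CO2.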

[10] = TOX21_TRB_BLA_Antagonist_Followup_viability: Viability Assessment in the Tox21 Thyroid Hormone Receptor beta Antagonism Beta-lactamase (BLA) Follow-Up Assay (AID 2283961)
Outline: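 TRβ-bla HEK293T (human TRβ LBD fused to GAL4 DBD), 3,000 cells/well, 2% charcoal-stripped FBS, phenol red-free medium; 18 h compound exposure, 37C; CellTiter-Glo 30 min RT; luminescence, loss-of-signal readout.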

THRB (gene 7068) [11] = target: THRB (gene 7068) (UniProt P10828); assay: TOX21_TRB_COA_Antagonist_Followup_ratio: Tox21 Thyroid Hormone Receptor beta Antagonism through Coactivator Recruitment Follow-Up Assay, Ratio (AID 2283967)
Outline: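 Coactivator (SRC-2) recruitment to purified GST-TRβ ligand-binding domain is monitored by terbium-to-fluorescein energy transfer, emission ratio 520:495 nm. DMSO wells define 0% and T3 wells 100% activity.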

[12] = TOX21_TR_RXR_BLA_Antagonist_Followup_viability: Viability Assessment in the Tox21 Thyroid Hormone Receptor beta Retinoid X Receptor alpha (RXRa) Antagonism Beta-lactamase (BLA) Follow-Up Assay (AID 2283979)
Outline: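 RXRa-UAS-bla HEK293T cells seeded 2,500/well in phenol red-free DMEM with 2% charcoal-stripped FBS, attached 5 h, then exposed to compounds at 11 concentrations in triplicate for 16 h at 37C/5% CO2. Viability read by CellTiter-Glo ATP luminescence; bidirectional fit versus DMSO.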

Measured: AC50

Cc1c(Nc2ncccc2C(=O)O)cccc1C(F)(F)F
inactive: all assays above

Cc1cc(N)c2cc(NC(=O)Nc3ccc4nc(C)cc(N)c4c3)ccc2n1
inactive: [1] | [2] | [3] | [5] | [6] | [7]
active: [4] 29.7 µM

O=C(O[C@H]1CN2CCC1CC2)N1CCc2ccccc2[C@@H]1c1ccccc1
inactive: [1] | [2] | [3] | [4] | [5] | [6] | [7]

CCOc1ccc(N=Nc2ccc(N)cc2N)cc1
inactive: [1] | [2] | [3] | [4] | [5] | [6] | [7]

c1ccncc1
inactive: [1] | [2] | [3] | [4] | [5] | [6] | [7]

NCCCC[C@H](NC(=O)[C@@H]1CCCN1C(=O)[C@@H]1CSSC[C@H](N)C(=O)N[C@@H](Cc2ccccc2)C(=O)N[C@@H](Cc2ccccc2)C(=O)N[C@@H](CCC(N)=O)C(=O)N[C@@H](CC(N)=O)C(=O)N1)C(=O)NCC(N)=O
inactive: [1] | [2] | [3] | [4] | [5] | [6] | [7]

CCOc1cc(-c2nccc3cc(OC)c(OC)cc23)cc(OCC)c1OCC
inactive: [1] | [2] | [3] | [4] | [5] | [6] | [7]

CC(C(=O)O)c1ccc(C(=O)c2ccccc2)s1 (stereo not given)
inactive: [1] | [2] | [3] | [4] | [5] | [6] | [7]

CCOC(=O)c1cnc2c(cnn2CC)c1NN=C(C)C
inactive: [1] | [2] | [3] | [4] | [5] | [6] | [7]

CC[C@@H](CO)NCCN[C@@H](CC)CO
inactive: [1] | [2] | [3] | [4] | [5] | [6] | [7]

Cc1cc2c(C(C)C)c(O)c(O)c(C=O)c2c(O)c1-c1c(C)cc2c(C(C)C)c(O)c(O)c(C=O)c2c1O
active: [1] 10 µM | [2] 30.1 µM | [3] 6.89 µM | [4] 10 µM | [5] 35 µM | [6] 10.2 µM | [7] 33.2 µM

CCCCCCCCCCCC(=O)OC[C@@H](O)[C@H]1OC[C@H](OCCO)[C@H]1OCCO
inactive: [1] | [2] | [3] | [4] | [5] | [6] | [7]

O=P(O)(OCc1ccccc1)OCc1ccccc1
inactive: [1] | [2] | [3] | [4] | [6] | [7]
active: [5] 86.9 µM

CCOC(=O)NNc1ccc(N(CC)CC(C)O)nn1 (stereo not given)
inactive: [1] | [2] | [3] | [4] | [5] | [6] | [7]

Cc1c(C(=O)O)cccc1[N+](=O)[O-]
inactive: [1] | [2] | [3] | [4] | [5] | [6] | [7]
